Test results taken from PubChem BioAssay.
Measured potencies and affinities stand elsewhere. Records with an inconclusive call do not appear. The source made the active and inactive calls.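 The calls were made as follows, unless noted: active = a dose-response fit showing signal loss, with half-maximal concentration no higher than twice the top tested dose; inconclusive = flat fit between 30% and 70% signal loss, or poor fit; inactive = the rest.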

Columns and labels:
[1] = fungal growth arrest, C. neoformans – Alamar Blue, cherry-picks, dose response (AID 686998;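 active = falling signal with fitted half-maximal potency no higher than twice the top valid tested dose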); conditions: Cryptococcus neoformans growth, 24 h; series mostly up to 35 µM
[2] = C. neoformans lysis by adenylate kinase leakage – AK release luminescence, cherry-picks, dose response (AID 687000;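 active = fitted dose curve reaches 40% lysis signal rise at or below the highest valid concentration tested for that sample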;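 also: luminescent detection of adenylate kinase leaking from lysed yeast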); conditions: 4 h, 100% = twice the neutral-control signal; series mostly up to 15 µM
[3] = viability loss in HepG2 hepatoma cells – cell-based, cherry-picks, set 2, cytotoxicity control, dose response (AID 687002); conditions: ATP luminescence (CellTiter-Glo), 48 h; series mostly up to 26 µM
[4] = viability loss in HeLa cells – cell-based, ATP luminescence, cherry-pick samples, cytotoxicity control, dose response (AID 687004;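 active = a fitted half-maximal concentration no higher than twice the top valid tested dose, with signal falling as cells die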); conditions: ATP luminescence (CellTiter-Glo), 48 h; series mostly up to 26 µM

Measured: outcome

CC(=O)NC[C@H]1[C@@H](c2ccc(C3=CCCC3)cc2)[C@@H](CO)N1C(=O)NC(C)C
inactive: all assays above

C[C@@H]1CN([C@H](C)CO)C(=O)Cc2cc(NC(=O)Nc3cccc4ccccc34)ccc2O[C@@H]1CN(C)Cc1ccc(C(=O)O)cc1
inactive: all assays above

Cc1cccc(C)c1NC(=O)C1NC(=O)CC1c1ccccc1 (centres undefined)
inactive: all assays above

COc1ccc(-n2ncc3c(SCC(=O)NNC(C)=O)ncnc32)cc1
inactive: all assays above

CO[C@@H]1CN(C)C(=O)c2ccc(NC(=O)Nc3ccccc3)cc2OC[C@H](C)N(C(C)=O)C[C@H]1C
inactive: all assays above

COc1ccccc1CNC(=O)C[C@@H]1CC[C@@H]2[C@H](COC[C@@H](O)CN2Cc2ccccc2)O1
inactive: all assays above

Cc1cccc(C)c1NC(=O)CN1CCCC1
inactive: all assays above

COCC(=O)NC[C@@H]1N[C@@H](CO)[C@H]1c1ccc(C2=CCCC2)cc1
inactive: all assays above

CN1CCN(C(=O)C[C@@H]2CC[C@H]3[C@@H](COC[C@H](O)CN3C(=O)Cc3ccccc3)O2)CC1
inactive: all assays above

COc1cccc(S(=O)(=O)Nc2ccc3c(c2)[C@H]2C[C@H](CC(=O)NCc4cccc(F)c4)O[C@@H](CO)[C@H]2O3)c1
inactive: all assays above

C[C@@H](NC(=O)C[C@H]1CC[C@@H](NC(=O)Cc2ccccn2)[C@@H](CO)O1)c1ccccc1
inactive: all assays above

O=C(NCC[C@H]1CC[C@@H](NS(=O)(=O)c2ccc(F)cc2)[C@H](CO)O1)c1ccc2c(c1)OCO2
inactive: all assays above

Cc1cccc(C)c1NC(=O)C(C)N1CCCC1 (centres undefined)
inactive: all assays above

C[C@H](CO)N1C[C@H](C)[C@H](CN(C)C(=O)Nc2cccc3ccccc23)Oc2ccc(NC(=O)Nc3ccccc3)cc2C1=O
inactive: all assays above

C[C@@H]1CN([C@@H](C)CO)C(=O)Cc2cc(NC(=O)Nc3cccc4ccccc34)ccc2O[C@@H]1CN(C)Cc1ccc(C(=O)O)cc1
inactive: all assays above

COc1ccc(OC(C)C(=O)NC(C)c2ccccc2)cc1 (centres undefined)
inactive: all assays above

O=C(c1cc(Br)ccc1Cl)N1CCN(c2ccccn2)CC1
inactive: all assays above

CCCNC(=O)N1C[C@@H](O)COC[C@H]2O[C@H](CC(=O)N3CCN(C)CC3)CC[C@@H]21
inactive: all assays above

CNC(=O)C[C@@H]1CC[C@H]2[C@@H](COC[C@H](O)CN2C(=O)Nc2ccc3c(c2)OCO3)O1
inactive: all assays above

Cc1noc(C)c1NC(=O)Nc1ccc2c(c1)C(=O)N([C@H](C)CO)C[C@@H](C)[C@H](CN(C)S(C)(=O)=O)OCCCC[C@@H](C)O2
inactive: all assays above

CC(C)NC(=O)Nc1ccc2c(c1)C(=O)N([C@@H](C)CO)C[C@@H](C)[C@H](CN(C)Cc1ccncc1)OCCCC[C@@H](C)O2
inactive: all assays above

C/C=C/c1ccc([C@@H]2[C@@H](CNC(=O)c3ccccc3)N(C(C)=O)[C@H]2CO)cc1
inactive: all assays above

COc1cccc(S(=O)(=O)N2C[C@@H](O)COC[C@H]3O[C@H](CC(=O)N4CCN(C)CC4)CC[C@@H]32)c1
inactive: all assays above

CC(C)NC(=O)Nc1ccc2c(c1)CC(=O)N([C@@H](C)CO)C[C@@H](C)[C@@H](CN(C)S(=O)(=O)c1ccc(Cl)cc1)O2
inactive: all assays above

COc1ccc(-c2cnc3c(c2)C(=O)N([C@@H](C)CO)C[C@@H](C)[C@@H](CN(C)S(C)(=O)=O)O3)cc1
inactive: all assays above

CCC(=O)N[C@@H]1C=C[C@H](CC(=O)NCC2CCCCC2)O[C@H]1CO
inactive: all assays above

O=C(C[C@H]1C=C[C@H](NC(=O)Nc2cc(F)ccc2F)[C@@H](CO)O1)NCCCN1CCOCC1
inactive: all assays above

O=C(Cc1ccccc1)N[C@H]1C=C[C@@H](CC(=O)N2CCOCC2)O[C@H]1CO
inactive: all assays above

C[C@H](CO)N1C[C@H](C)[C@@H](CN(C)C(=O)c2cccc(F)c2)Oc2cc(-c3cncnc3)ccc2S1(=O)=O
inactive: all assays above

CCCC(=O)N1CCCC1(C)C(=O)Nc1cc(C)ccc1C (centres undefined)
inactive: all assays above

Cc1ccc(S(=O)(=O)N[C@@H]2CCCN(Cc3cccc(OCCO)c3)C2)cc1
inactive: all assays above

O=C(C[C@@H]1CC[C@@H]2[C@H](COC[C@H](O)CN2Cc2cccc(C(F)(F)F)c2)O1)NCc1ccc(Cl)cc1
inactive: all assays above

CNC(=O)C[C@H]1CC[C@H]2[C@@H](COc3ccc(NC(=O)Nc4ccccc4)cc3C(=O)N2C)O1
inactive: all assays above

CC(C)NC(=O)N(C)C[C@H]1OCCCC[C@@H](C)Oc2ccc(NC(=O)c3ccccc3)cc2C(=O)N([C@@H](C)CO)C[C@@H]1C
inactive: all assays above

CCCNC(=O)Nc1ccc2c(c1)C(=O)N(C)C[C@H](OC)[C@@H](C)CN(C(=O)CC)[C@@H](C)CO2
inactive: all assays above

C[C@@H]1CN([C@@H](C)CO)C(=O)c2cccc(NS(=O)(=O)c3ccc(F)cc3)c2O[C@H]1CN(C)S(=O)(=O)c1ccc(Cl)cc1
inactive: all assays above

CCc1ccc(NC(=O)C2NC(=O)CC2c2ccccc2)cc1 (centres undefined)
inactive: all assays above

CC=Cc1ccc2n(c1=O)C[C@H]1[C@H](CO)[C@@H](C(=O)NCc3ccc4c(c3)OCO4)[C@@H]2N1C(=O)C1CC1 (mixture of isomers)
inactive: all assays above

Cc1cc(C(=O)NC(=S)Nc2ccccc2N2CCCC2)ccc1[N+](=O)[O-]
inactive: all assays above

CN1[C@@H]2c3ccc(-c4cccnc4)c(=O)n3C[C@@H]2[C@@H](CO)[C@@H]1C(=O)N1CCc2ccccc2C1
inactive: all assays above

Cc1ccccc1S(=O)(=O)N[C@H]1CC[C@H](CCNS(=O)(=O)c2cccc(F)c2)O[C@H]1CO
inactive: all assays above

O=C(Nc1ccc(F)cc1)N1C[C@H]2[C@@H](c3ccccc31)[C@@H](CO)N2Cc1cocn1
inactive: all assays above

C[C@@H]1CN([C@@H](C)CO)C(=O)c2cc(-c3ccc(C#N)cc3)cnc2O[C@@H]1CN(C)C(=O)Nc1ccc(F)cc1
inactive: all assays above

CO[C@@H]1CN(C)C(=O)c2ccc(NC(C)=O)cc2OC[C@@H](C)N(C(=O)c2ccccn2)C[C@H]1C
inactive: all assays above

Cc1ccc(C2=NN(C(=O)c3ccc(Br)o3)C(c3ccc(C)cc3)C2)cc1 (centres undefined)
inactive: all assays above

Cc1noc(C)c1NC(=O)Nc1cccc2c1O[C@@H](CN(C)S(=O)(=O)c1cn(C)cn1)[C@@H](C)CN([C@@H](C)CO)C2=O
inactive: all assays above

CNC(=O)C[C@@H]1CC[C@@H]2[C@H](COC[C@H](O)CN2S(=O)(=O)c2cccc(Cl)c2)O1
inactive: all assays above

C[C@H](O)C#Cc1cnc2c(c1)C(=O)N([C@@H](C)CO)C[C@@H](C)[C@@H](CN(C)C(=O)Cc1ccncc1)O2
inactive: all assays above

COc1ccc(-n2ncc3c(SCC(=O)N4CCN(c5ccccc5OC)CC4)ncnc32)cc1
inactive: all assays above

COc1ccc(NC(=O)N(C)C[C@H]2OCCCC[C@H](C)Oc3ccc(NC(=O)C4CCCCC4)cc3C(=O)N([C@@H](C)CO)C[C@@H]2C)cc1
inactive: all assays above

C[C@@H]1CN([C@@H](C)CO)C(=O)CCCn2cc(nn2)CO[C@@H]1CN(C)C(=O)CCCN(C)C
inactive: all assays above
